The values below come from PubChem BioAssay (EPA / NIEHS).

Values joined by “and” are separate entries in the source; they are usually repeats but may differ in a detail not shown here. Equal values may be shown once. Active and inactive are the calls of the source. How the source made its calls: active means hit-call score of the fitted dose curve at least 0.9, where 1 is the maximum; inactive means score below 0.9.

Read-out in this test: CD69, CD69 (gene 969)
The experiment in a line: BSK_IMphg_CD69: BioMAP Diversity Plus: IMphg Assay for CD69 Biomarker Activity (AID 2284257). The settings on record: primary human endothelial cells with macrophages. As to the method:
BSK_IMphg is a cell-based, multiplexed-readout assay that uses venular endothelial cells and macrophages, a human vascular primary cell, with measurements taken at 24 hours after chemical dosing in a microplate: 96-well plate.BSK_IMphg_CD69 is an assay component measured in the BSK_IMphg assay. It measures CD69 antibody related to regulation of gene expression using ELISA technology.Data from the assay component BSK_IMphg_CD69 was analyzed at the endpoint, BSK_IMphg_CD69, in the positive analysis fitting direction relative to DMSO as the negative control and baseline of activity. Using a type of binding reporter, gain or loss-of-signal activity can be used to understand protein changes. To generalize the intended target to other relatable targets, this assay endpoint is annotated to the 'cytokine' intended target family, where the subfamily is 'inflammatory factor'.
The levels of cell surface (or secreted, indicated by the prefix "s") biomarker endpoints were measured by ELISA. Overt cytotoxicity to cells in confluent adherent cultures (all systems other than the BT system) was assessed by measuring total protein levels using sulforhodamine B (SRB) staining in parallel cultures at the time of biomarker measurements, indicated as SRB endpoints. For proliferation assays for adherent cell types, individual cell types are cultured at sub-confluence and relative cell numbers quantified by SRB staining at time points optimized for each system (48 h: 3C and CASM3C systems; 72 h: BT and HDF3CGF systems; 96 h: SAg system). SRB was performed by staining cells with 0.1% SRB after fixation with 10% TCA and reading wells at 560 nm.Viability and proliferation of PBMC (T cells) was quantified by Alamar Blue reduction for the SAg and BT systems. For PBMC viability (referred to as PBMC Cytotoxicity within the assay endpoint names), cells were plated (75,000/well in a 96-well plate) and then chemical samples added for 1 h before addition of activators, SEB and TSST-1 (20 ng/mL final concentration each). Cells were incubated for 90 h. Then, Alamar Blue (20 uL/well) (Invitrogen, Cat DAL1100) was added for 6 h, and the plates were read with a fluorescence microplate reader at 546/580 nm (excitation/emission). For PBMC proliferation, cells were plated and activated as above but incubated for only 16 h prior to addition of Alamar Blue. Plates were read after 6 h.
As to `O=C(O)C(F)(F)OC(F)(F)C(F)(F)OC(F)(F)C(=O)O`, the outcome was inactive.

`NC(=O)C(F)(F)C(F)(F)F`: the result was inactive. The same measure, in the same setting: in the case of `CC(O)C(F)(F)C(F)(F)F` (centres undefined) it was “inactive”; in that of `O=S(=O)(F)C(F)(F)C(F)(F)C(F)(F)C(F)(F)C(F)(F)C(F)(F)C(F)(F)C(F)(F)F`, “inactive”. Same read-out and setting: in the case of `C=CC(=O)OCC(F)(F)C(F)F` it was “inactive”; in that of `O=C(O)C=CC(F)(C(F)(F)F)C(F)(F)F`, “inactive”; in that of `OCC(F)(F)OC(F)(F)C(F)(F)OC(F)(F)CO`, “inactive”. `O=C(O)C(F)(F)C(F)(F)C(=O)O`: the outcome was inactive.

`FC(F)(F)C(F)(C(F)(F)F)C(F)(F)C(F)(F)CC1CO1` (centres undefined): the result was inactive.

As to `O=C(O)C(F)(F)OC(F)(F)C(F)(F)OC(F)(F)F`, the outcome was inactive. On to `OCC(F)(F)OC(F)(F)C(F)(F)OC(F)(F)C(F)(F)OC(F)(F)F`, for which the AC50 is 48.6 µM (active) and 7.29 µM (active). With `O=C(O)C(F)(OC(F)(F)C(F)(F)C(F)(F)F)C(F)(F)F` (centres undefined), the result was inactive. On the same count and under the same terms, under `OCC(F)(F)OC(F)(F)C(F)(F)OC(F)(F)C(F)(F)OC(F)(F)CO` stands “inactive”; under `COC(=O)C(F)(F)C(F)(F)OC(F)(C(F)(F)F)C(F)(F)OC(F)=C(F)F` (centres undefined), “inactive”.
